Laboratory results from paper PMC7862700, “An all-to-all approach to the identification of sequence-specific readers for epigenetic DNA modifications on cytosine”.

Key:
Assay in all cases: DAPPL (digital affinity profiling via proximity ligation, sequencing); 10 mM Tris-HCl pH 7.5, 50 mM NaCl, 1 mM DTT, 4% glycerol, room temperature, 30 min; GST-TFs on glutathione beads, 16-mer random dsDNA library, 0.1% formaldehyde crosslink after washing; high values mean tight binding
FEV = biological target: T1, FEV (Homo sapiens, UniProt Q99581 1-238); conditions: protein: recombinant; tags: N-terminal GST; dsDNA, one strand shown
T1 sequence: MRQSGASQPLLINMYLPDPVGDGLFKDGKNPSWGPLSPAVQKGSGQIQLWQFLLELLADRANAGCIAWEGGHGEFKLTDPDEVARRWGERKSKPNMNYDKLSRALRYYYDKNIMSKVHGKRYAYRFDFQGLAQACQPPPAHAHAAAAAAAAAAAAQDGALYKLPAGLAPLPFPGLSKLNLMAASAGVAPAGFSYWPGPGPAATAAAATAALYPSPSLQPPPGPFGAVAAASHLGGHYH
Method in brief: (§1)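 Human transcription factors were made in yeast as GST fusions, captured on glutathione beads and barcoded with DNA. With a tag-only sample included, the pool was incubated with 200 nmole of a random double-stranded 16-mer DNA library in Tris/NaCl/DTT/glycerol buffer at room temperature for 30 min, then crosslinked with 0.1% formaldehyde after washing, ligated by proximity, amplified and sequenced. For binding signal, each hexamer's read frequency for a factor is divided by its frequency for the tag-only sample.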

ETV5 = ETV5 (Homo sapiens, UniProt P41161 1-510); conditions: protein: recombinant; tags: N-terminal GST; dsDNA, one strand shown
Method in brief: as §1

HSF1 = HSF1 (Homo sapiens, UniProt Q00613 1-529); conditions: protein: recombinant; tags: N-terminal GST; chain copies: 3; dsDNA, one strand shown
Method in brief: as §1

SPIC = biological target: T2, SPIC (Homo sapiens, UniProt Q8N5J4 1-248); conditions: protein: recombinant; tags: N-terminal GST; dsDNA, one strand shown
T2 sequence: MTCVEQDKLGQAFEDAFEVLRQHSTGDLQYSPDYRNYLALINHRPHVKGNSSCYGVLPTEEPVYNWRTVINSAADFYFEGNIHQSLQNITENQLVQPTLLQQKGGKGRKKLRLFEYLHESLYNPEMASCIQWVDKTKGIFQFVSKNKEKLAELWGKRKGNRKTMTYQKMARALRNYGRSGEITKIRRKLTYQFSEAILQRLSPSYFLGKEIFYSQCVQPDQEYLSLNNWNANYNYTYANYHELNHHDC
Method in brief: as §1

ELF4 = ELF4 (Homo sapiens, UniProt Q99607 1-663); conditions: protein: recombinant; tags: N-terminal GST; dsDNA, one strand shown
Method in brief: as §1

ELK4 = biological target: T3, ELK4 (Homo sapiens, UniProt P28324-2 1-405); conditions: protein: recombinant; tags: N-terminal GST; dsDNA, one strand shown
T3 sequence: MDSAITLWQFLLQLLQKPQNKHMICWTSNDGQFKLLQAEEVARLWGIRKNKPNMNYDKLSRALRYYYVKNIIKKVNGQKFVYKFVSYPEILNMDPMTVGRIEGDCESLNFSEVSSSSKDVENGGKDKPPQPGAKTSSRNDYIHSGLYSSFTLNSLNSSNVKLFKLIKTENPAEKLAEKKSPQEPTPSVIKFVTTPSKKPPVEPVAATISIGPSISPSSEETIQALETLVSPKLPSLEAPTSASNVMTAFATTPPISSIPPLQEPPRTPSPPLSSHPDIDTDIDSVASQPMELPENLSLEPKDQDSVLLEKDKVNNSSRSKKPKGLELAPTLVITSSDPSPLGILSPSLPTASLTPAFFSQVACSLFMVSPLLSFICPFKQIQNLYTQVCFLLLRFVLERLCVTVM
Method in brief: as §1

ETV2 = biological target: T4, ETV2 (Homo sapiens, UniProt O00321 1-342); conditions: protein: recombinant; tags: N-terminal GST; dsDNA, one strand shown
T4 sequence: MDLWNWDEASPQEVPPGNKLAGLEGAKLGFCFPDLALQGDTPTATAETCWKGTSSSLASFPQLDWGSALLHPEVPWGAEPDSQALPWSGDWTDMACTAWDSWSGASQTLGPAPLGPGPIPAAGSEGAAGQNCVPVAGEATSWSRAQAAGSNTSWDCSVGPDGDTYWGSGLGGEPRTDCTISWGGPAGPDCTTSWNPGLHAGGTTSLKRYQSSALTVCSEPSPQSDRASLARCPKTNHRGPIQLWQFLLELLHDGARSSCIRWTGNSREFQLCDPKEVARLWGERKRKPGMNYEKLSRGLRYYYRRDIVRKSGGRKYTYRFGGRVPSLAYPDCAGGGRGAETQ
Method in brief: as §1

ELF3 = biological target: T5, ELF3 (Homo sapiens, UniProt P78545 1-371); conditions: protein: recombinant; tags: N-terminal GST; dsDNA, one strand shown
T5 sequence: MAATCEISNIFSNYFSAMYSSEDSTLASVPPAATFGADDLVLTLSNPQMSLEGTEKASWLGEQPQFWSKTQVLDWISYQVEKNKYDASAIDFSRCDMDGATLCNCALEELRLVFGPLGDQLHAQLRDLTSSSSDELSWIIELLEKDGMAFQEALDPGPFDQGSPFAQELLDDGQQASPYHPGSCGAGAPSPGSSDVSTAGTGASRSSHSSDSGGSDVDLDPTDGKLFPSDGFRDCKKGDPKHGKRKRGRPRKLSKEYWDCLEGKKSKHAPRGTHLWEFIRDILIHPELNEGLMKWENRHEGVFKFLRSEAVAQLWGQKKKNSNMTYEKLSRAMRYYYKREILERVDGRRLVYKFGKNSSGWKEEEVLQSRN
Method in brief: as §1

CRX = CRX (Homo sapiens, UniProt O43186 1-299); conditions: protein: recombinant; tags: N-terminal GST; dsDNA, one strand shown
Method in brief: as §1

ETV1 = ETV1 (Homo sapiens, UniProt P50549 1-477); conditions: protein: recombinant; tags: N-terminal GST; dsDNA, one strand shown
Method in brief: as §1

ERF = biological target: T6, ERF (Homo sapiens, UniProt P50548 1-548); conditions: protein: recombinant; tags: N-terminal GST; dsDNA, one strand shown
T6 sequence: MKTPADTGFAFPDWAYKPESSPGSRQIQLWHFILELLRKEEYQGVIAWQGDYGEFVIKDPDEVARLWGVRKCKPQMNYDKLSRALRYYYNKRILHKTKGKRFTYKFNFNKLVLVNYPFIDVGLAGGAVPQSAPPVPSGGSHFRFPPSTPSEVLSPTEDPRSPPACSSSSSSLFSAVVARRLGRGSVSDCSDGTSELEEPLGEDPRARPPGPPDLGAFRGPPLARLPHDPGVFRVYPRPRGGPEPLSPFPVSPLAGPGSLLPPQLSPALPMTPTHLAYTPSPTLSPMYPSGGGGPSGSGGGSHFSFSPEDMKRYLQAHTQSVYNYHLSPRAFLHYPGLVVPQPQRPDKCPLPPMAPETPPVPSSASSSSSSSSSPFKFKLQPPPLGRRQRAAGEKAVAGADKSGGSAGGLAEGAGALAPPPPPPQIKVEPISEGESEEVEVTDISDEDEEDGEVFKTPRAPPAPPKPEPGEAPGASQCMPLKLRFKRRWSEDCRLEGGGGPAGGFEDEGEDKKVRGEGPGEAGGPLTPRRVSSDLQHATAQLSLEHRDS
Method in brief: as §1

ETV3L = biological target: T7, ETV3L (Homo sapiens, UniProt Q6ZN32 1-361); conditions: protein: recombinant; tags: N-terminal GST; dsDNA, one strand shown
T7 sequence: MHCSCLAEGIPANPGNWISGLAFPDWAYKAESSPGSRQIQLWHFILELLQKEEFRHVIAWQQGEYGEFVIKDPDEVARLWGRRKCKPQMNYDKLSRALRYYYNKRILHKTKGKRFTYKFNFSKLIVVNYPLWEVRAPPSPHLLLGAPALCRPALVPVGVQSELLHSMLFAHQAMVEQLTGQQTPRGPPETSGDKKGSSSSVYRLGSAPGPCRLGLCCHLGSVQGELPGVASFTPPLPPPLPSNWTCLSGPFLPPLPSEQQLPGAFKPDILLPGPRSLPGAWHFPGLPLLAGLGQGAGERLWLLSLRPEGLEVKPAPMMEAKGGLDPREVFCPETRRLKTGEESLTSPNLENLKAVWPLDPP
Method in brief: as §1

ETS2 = biological target: T8, ETS2 (Homo sapiens, UniProt P15036 1-469); conditions: protein: recombinant; tags: N-terminal GST; dsDNA, one strand shown
T8 sequence: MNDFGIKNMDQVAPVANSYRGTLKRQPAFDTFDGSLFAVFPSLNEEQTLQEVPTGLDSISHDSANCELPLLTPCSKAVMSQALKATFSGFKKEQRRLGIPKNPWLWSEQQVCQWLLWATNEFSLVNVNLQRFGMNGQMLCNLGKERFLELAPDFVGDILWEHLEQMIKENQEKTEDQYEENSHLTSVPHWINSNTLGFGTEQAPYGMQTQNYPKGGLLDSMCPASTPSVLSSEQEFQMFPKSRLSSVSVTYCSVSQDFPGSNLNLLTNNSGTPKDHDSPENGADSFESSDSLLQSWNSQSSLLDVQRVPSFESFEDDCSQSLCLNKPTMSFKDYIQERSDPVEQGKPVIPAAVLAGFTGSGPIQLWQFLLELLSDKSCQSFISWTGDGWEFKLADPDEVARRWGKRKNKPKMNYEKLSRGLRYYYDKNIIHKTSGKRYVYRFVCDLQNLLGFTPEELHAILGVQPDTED
Method in brief: as §1

SPDEF = biological target: T9, SPDEF (Homo sapiens, UniProt O95238 1-335); conditions: protein: recombinant; tags: N-terminal GST; dsDNA, one strand shown
T9 sequence: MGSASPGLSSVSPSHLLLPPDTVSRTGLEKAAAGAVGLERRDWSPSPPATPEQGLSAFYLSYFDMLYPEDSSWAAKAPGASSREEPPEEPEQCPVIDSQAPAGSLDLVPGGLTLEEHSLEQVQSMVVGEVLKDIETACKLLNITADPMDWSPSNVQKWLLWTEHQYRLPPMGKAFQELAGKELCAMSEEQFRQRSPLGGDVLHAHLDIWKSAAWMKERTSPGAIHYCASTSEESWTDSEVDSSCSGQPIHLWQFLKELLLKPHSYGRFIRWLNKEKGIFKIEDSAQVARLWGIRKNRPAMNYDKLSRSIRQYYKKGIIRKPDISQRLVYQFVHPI
Method in brief: as §1

ETV7 = biological target: T10, ETV7 (Homo sapiens, UniProt Q9Y603 1-341); conditions: protein: recombinant; tags: N-terminal GST; dsDNA, one strand shown
T10 sequence: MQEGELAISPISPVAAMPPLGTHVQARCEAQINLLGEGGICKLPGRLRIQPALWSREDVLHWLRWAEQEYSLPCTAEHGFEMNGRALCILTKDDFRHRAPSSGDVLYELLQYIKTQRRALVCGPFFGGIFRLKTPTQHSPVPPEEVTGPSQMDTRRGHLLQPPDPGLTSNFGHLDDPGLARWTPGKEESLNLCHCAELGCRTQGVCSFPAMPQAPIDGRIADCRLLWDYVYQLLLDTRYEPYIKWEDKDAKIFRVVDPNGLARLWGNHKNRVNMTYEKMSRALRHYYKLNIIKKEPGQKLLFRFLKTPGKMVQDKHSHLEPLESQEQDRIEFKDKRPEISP
Method in brief: as §1

ELF5 = biological target: T11, ELF5 (Homo sapiens, UniProt Q9UKW6-2 1-255); conditions: protein: recombinant; tags: N-terminal GST; dsDNA, one strand shown
T11 sequence: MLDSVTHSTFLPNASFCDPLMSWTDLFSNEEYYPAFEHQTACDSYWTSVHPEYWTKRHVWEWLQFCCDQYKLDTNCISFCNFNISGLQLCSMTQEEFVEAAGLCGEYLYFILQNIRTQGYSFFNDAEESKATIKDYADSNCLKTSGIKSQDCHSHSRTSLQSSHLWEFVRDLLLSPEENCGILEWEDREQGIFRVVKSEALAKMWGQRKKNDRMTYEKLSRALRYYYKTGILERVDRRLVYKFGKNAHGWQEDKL
Method in brief: as §1

ETV3 = biological target: T12, ETV3 (Homo sapiens, UniProt P41162-2 1-143); conditions: protein: recombinant; tags: N-terminal GST; dsDNA, one strand shown
T12 sequence: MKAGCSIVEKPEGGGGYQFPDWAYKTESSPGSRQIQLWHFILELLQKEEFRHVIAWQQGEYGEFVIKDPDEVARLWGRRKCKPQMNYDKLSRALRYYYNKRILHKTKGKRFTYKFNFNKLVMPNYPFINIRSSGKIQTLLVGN
Method in brief: as §1

ETV6 = ETV6 (Homo sapiens, UniProt P41212 1-452); conditions: protein: recombinant; tags: N-terminal GST; dsDNA, one strand shown
Method in brief: as §1

Sequence of ETV6 (P41212 whole entry): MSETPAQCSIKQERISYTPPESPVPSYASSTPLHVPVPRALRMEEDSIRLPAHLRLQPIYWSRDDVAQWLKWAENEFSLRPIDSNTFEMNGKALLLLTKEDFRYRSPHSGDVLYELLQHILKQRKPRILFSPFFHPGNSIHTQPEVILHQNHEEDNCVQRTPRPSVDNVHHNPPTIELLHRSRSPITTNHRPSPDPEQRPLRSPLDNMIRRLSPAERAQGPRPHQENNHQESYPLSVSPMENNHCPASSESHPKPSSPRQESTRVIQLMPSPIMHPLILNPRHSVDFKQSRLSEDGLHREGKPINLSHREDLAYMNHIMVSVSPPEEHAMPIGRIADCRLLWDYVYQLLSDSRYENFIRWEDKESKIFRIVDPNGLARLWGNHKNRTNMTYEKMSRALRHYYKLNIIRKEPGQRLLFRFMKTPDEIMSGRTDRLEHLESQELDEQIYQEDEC
Sequence of ETV1 (P50549 whole entry): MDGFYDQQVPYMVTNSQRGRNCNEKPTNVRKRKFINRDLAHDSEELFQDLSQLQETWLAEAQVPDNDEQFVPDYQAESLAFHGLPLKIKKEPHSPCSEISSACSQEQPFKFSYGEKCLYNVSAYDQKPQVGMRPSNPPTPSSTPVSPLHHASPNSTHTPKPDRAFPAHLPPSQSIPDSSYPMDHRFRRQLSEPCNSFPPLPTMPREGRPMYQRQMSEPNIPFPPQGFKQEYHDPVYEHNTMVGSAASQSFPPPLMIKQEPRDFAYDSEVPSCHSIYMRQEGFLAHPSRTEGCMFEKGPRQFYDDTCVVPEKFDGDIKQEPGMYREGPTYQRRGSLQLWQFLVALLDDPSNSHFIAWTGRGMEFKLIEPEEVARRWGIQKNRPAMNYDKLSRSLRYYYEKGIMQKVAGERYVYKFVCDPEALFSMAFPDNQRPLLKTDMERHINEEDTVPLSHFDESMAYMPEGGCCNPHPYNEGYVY
Sequence of ELF4 (Q99607 whole entry): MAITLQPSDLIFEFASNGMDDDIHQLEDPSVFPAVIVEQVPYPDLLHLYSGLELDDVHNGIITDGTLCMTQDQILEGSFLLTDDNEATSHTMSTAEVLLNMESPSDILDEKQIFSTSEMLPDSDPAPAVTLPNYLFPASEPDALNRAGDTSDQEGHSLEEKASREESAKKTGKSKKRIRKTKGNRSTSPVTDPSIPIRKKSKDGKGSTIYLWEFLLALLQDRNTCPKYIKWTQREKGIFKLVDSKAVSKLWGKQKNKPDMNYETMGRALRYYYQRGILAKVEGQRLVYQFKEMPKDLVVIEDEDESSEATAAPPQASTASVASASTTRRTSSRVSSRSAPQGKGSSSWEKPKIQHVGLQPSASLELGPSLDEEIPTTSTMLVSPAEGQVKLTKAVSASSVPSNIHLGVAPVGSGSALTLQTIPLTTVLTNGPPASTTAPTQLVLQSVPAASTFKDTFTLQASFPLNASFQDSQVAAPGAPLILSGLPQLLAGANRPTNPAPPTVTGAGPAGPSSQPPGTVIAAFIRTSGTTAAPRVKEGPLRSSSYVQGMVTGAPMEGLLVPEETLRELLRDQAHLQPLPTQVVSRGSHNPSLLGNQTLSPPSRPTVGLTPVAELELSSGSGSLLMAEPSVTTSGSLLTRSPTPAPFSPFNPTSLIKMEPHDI
Sequence of CRX (O43186 whole entry): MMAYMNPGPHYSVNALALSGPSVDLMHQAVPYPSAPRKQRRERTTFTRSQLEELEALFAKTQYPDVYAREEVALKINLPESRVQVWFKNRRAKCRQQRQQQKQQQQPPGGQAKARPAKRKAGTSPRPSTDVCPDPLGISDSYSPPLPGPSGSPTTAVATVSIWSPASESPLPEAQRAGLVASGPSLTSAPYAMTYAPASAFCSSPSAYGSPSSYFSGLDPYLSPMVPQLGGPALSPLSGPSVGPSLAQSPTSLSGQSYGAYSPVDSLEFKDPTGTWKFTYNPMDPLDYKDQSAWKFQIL
Sequence of HSF1 (Q00613 whole entry): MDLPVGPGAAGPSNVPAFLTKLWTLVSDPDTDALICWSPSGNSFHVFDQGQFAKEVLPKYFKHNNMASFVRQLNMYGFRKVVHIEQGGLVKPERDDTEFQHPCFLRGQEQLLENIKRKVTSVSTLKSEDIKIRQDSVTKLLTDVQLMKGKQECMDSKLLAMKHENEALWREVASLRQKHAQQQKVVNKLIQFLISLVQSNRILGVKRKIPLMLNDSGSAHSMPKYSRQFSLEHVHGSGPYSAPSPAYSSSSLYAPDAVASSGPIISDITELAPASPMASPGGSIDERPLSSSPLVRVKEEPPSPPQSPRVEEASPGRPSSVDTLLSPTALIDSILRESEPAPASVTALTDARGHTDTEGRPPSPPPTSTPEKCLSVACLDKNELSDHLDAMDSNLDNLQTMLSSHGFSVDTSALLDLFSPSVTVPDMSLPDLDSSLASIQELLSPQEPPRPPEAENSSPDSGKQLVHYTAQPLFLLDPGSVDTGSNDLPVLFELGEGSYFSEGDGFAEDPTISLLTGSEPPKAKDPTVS
Sequence of ETV5 (P41161 whole entry): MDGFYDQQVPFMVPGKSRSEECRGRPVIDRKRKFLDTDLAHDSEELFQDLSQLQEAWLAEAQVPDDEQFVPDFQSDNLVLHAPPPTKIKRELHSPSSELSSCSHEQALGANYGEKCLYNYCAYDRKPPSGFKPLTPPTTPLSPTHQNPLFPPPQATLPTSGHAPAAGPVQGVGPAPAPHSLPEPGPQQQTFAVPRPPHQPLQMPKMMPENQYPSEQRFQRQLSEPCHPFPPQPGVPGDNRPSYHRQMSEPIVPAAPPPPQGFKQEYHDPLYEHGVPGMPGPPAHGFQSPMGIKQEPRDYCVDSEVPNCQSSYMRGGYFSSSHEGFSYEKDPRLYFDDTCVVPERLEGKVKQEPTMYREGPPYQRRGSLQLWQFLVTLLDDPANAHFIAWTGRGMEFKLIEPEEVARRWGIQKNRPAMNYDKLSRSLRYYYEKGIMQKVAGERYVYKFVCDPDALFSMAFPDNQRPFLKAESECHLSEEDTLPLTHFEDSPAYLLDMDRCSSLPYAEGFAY

TATATT
binding signal (FEV): 1.39 fold enrichment (6-mer frequency, TF over GST control) | binding signal (ETV5): 1.43 fold enrichment (6-mer frequency, TF over GST control) | binding signal (HSF1): 1.58 fold enrichment (6-mer frequency, TF over GST control) | binding signal (SPIC): 1.56 fold enrichment (6-mer frequency, TF over GST control) | binding signal (ELF4): 1.32 fold enrichment (6-mer frequency, TF over GST control) | binding signal (ELK4): 1.65 fold enrichment (6-mer frequency, TF over GST control) | binding signal (ETV2): 1.41 fold enrichment (6-mer frequency, TF over GST control) | binding signal (ELF3): 1.58 fold enrichment (6-mer frequency, TF over GST control) | binding signal (CRX): 1.93 fold enrichment (6-mer frequency, TF over GST control) | binding signal (ETV1): 1.44 fold enrichment (6-mer frequency, TF over GST control) | binding signal (ERF): 1.43 fold enrichment (6-mer frequency, TF over GST control) | binding signal (ETV3L): 1.5 fold enrichment (6-mer frequency, TF over GST control) | binding signal (ETS2): 1.31 fold enrichment (6-mer frequency, TF over GST control) | binding signal (SPDEF): 1.32 fold enrichment (6-mer frequency, TF over GST control) | binding signal (ETV7): 1.4 fold enrichment (6-mer frequency, TF over GST control) | binding signal (ELF5): 1.35 fold enrichment (6-mer frequency, TF over GST control) | binding signal (ETV3): 1.44 fold enrichment (6-mer frequency, TF over GST control) | binding signal (ETV6): 1.37 fold enrichment (6-mer frequency, TF over GST control)
